The results in this text go back to PubChem BioAssay AID743363 (Broad Institute, 2014).

Calls of active or inactive are those of the source. The rule behind the calls is not given here.

This assay is described as follows: interference with FL-DTB/streptavidin displacement signal, dose response, counter-screen, biochemical, dry powder samples (AID 743363). Particulars: FL-DTB/streptavidin fluorescence displacement counter-screen, BioD coupled; series mostly up to 10 µM. In general terms: A counterscreen serves to expose hits that act by an unwanted route or on another target.
Regarding `CN1c2ccc(-c3cccc(F)c3)cc2[C@H]2[C@H](CCN2C(=O)CCCCCCN)[C@H]1CO`, the compound was classed as inactive.
As for `COc1ccccc1NC(=O)N1CC[C@@H]2[C@@H](CO)N(C)c3ccc(-c4ccc(F)cc4)cc3[C@@H]21`, the compound was called inactive.
The result for `CCCCCCCC(=O)N1CC[C@@H]2[C@@H](CO)N(C)c3ccc(-c4cccc(F)c4)cc3[C@@H]21` reads “inactive”.
For `CS(=O)(=O)c1ccc(N2CCN(C(=O)c3ccc4c(c3)OCO4)CC2)cc1`, the compound was classed as inactive.
Turning to `O=C(c1ccc2c(c1)OCO2)N1CCN(c2ccc(S(=O)(=O)C(F)(F)F)cc2)CC1`, the call was inactive.
On to `CC(=O)c1ccc(N2CCN(C(=O)c3ccc4snnc4c3)CC2)cc1`, for which the call was inactive.
Then `CC(=O)c1ccc(N2CCN(C(=O)c3cc(Cl)c4c(c3)OCO4)CC2)cc1`, with “inactive”; and `CC(=O)c1ccc(N2CCN(C(=O)c3ccc(Cl)c(Cl)c3)CC2)cc1`, with “inactive”; and `COc1cc2c(cc1C(=O)N1CCN(c3ccc(C(C)=O)cc3)CC1)OCO2`, with “inactive”.
Take `CC(=O)c1ccc(N2CCN(C(=O)c3cc4c(cc3Cl)OCO4)CC2)cc1`: the outcome was inactive.
As to `CN1c2ccc(-c3cccc(F)c3)cc2[C@@H]2[C@@H](CCN2C(=O)c2ccc3c(c2)OCO3)[C@H]1CO`, the call was inactive.
Turning to `CN1c2ccc(-c3ccc(F)cc3)cc2[C@H]2[C@H](CCN2C(=O)Cc2cccnc2)[C@H]1CO`, the outcome was inactive.
As to `CN(C)C(=O)c1ccc(N2CCN(C(=O)c3ccc4c(c3)OCO4)CC2)cc1`, the result was inactive.
`CN1c2ccc(-c3cccc(F)c3)cc2[C@H]2[C@H](CCN2C(=O)c2ccc3c(c2)OCO3)[C@@H]1CO`: the outcome was inactive.
Regarding `CN(C)S(=O)(=O)c1ccc(N2CCN(C(=O)c3ccc4c(c3)OCO4)CC2)cc1`, the result was inactive.
As to `COc1cc(C(=O)N2CCN(c3ccc(C(C)=O)cc3)CC2)cc2c1OCO2`, the compound was called inactive.
As to `CC(=O)c1ccc(N2CCN(C(=O)c3ccccc3F)CC2)cc1`, the result was inactive.
With `CC(=O)c1ccc(N2CCN(S(=O)(=O)c3ccc4c(c3)OCO4)CC2)cc1`, the compound was classed as inactive.
Regarding `CC(=O)c1ccc(N2CCCN(C(=O)c3ccc4c(c3)OCO4)CC2)cc1`, the call was inactive.
For the compound `CC(=O)c1ccc(N2CCN(C(=O)c3ccc4c(c3C)OCO4)CC2)cc1`, the compound was called inactive.
Consider `CC(=O)c1ccc(N2CCN(C(=O)c3ccc4c(c3)OCO4)CC2)cc1`, for which the call was inactive.
For `CN1c2ccc(-c3cccc(F)c3)cc2[C@H]2[C@H](CCN2C(=O)Cc2ccccc2)[C@H]1CO`, the compound was classed as inactive.
Then `CCCNC(=O)N1CC[C@@H]2[C@@H](CO)N(C)c3ccc(-c4ccc(F)cc4)cc3[C@@H]21`, with “inactive”; and `CC(=O)c1ccc(NCCNC(=O)c2ccc3c(c2)OCO3)cc1`, with “inactive”.
`CC(=O)c1ccc(N2CCN(C(=O)Nc3ccc4c(c3)OCO4)CC2)cc1`: the result was inactive.
Consider `CC(=O)c1ccc(N2CC3CC2CN3C(=O)c2ccc3c(c2)OCO3)cc1` (stereo not given), for which the call was inactive.
For the compound `CC(C)NC(=O)N1CC[C@@H]2[C@@H](CO)N(C)c3ccc(-c4cccc(F)c4)cc3[C@@H]21`, the call was inactive.
`CCC(=O)N1CC[C@@H]2[C@@H](CO)N(C)c3ccc(-c4ccc(F)cc4)cc3[C@@H]21`: the compound was classed as inactive.
Then `CN1c2ccc(-c3ccc(F)cc3)cc2[C@H]2[C@H](CCN2C(=O)Cc2ccccn2)[C@H]1CO`, with “inactive”.
For the compound `CN1c2ccc(-c3cccc(F)c3)cc2[C@H]2[C@H](CCN2C(=O)Cc2cccnc2)[C@H]1CO`, the compound was classed as inactive.
